Inconclusive results are not listed. The source made the active and inactive calls. Calls come from the whole dose curve.
Assay: qHTS assay to identify small molecule antagonists of the estrogen receptor alpha (ER-alpha) signaling pathway using the BG1 cell line (AID 743080);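 note: BG1 cells stimulated with 17beta-estradiol alongside compound; nearly all actives have a fitted effect of over 25% in size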
Conditions: BG1Luc4E2 ERE-luciferase antagonist mode, luminescence; series mostly up to 70.3 µM; activity change, negative = inhibition: at the top concentration
Excerpt: National Center for Advancing Translational Sciences [NCATS]
NIH Chemical Genomics Center [NCGC]
U.S. Environmental Protection Agency [EPA]
National Institutes of Environmental Health Sciences [NIEHS]
National Toxicology Program [NTP]
U.S. Food and Drug Administration [FDA]
Estrogen receptor (ER), a nuclear hormone receptor, plays an important role in development, metabolic homeostasis and reproduction. Endocrine disrupting chemicals (EDCs) and their interactions with steroid hormone receptors like ER causes disruption of normal endocrine function. Therefore, it is important to understand the effect of environmental chemicals on the ER signaling pathway. To identify ER antagonists, BG1-Luc-4E2 cell line (provided by Dr. Michael Denison from University of California) has been used to screen the Tox21 10K compound library. BG1Luc4E2 cell line endogenously expresses full-length ER-alpha and is stably transfected with a plasmid containing four estrogen responsive elements (ERE) upstream of a luciferase reporter gene.
Tox21 Assay Protocol Summary:
BG1-Luc-4E2 cells were cultured in phenol red free assay medium containing 10% charcoal stripped FBS for 5 days before the assay was performed. The cells were dispensed at 4,000 cells/4 uL of assay medium per well into white wall/solid-bottom 1536-well plates using a Multidrop Combi (ThermoFisher Scientific, Waltham, MA) dispenser. The assay plates were incubated at a 37C and 5% CO2 for 24 h, and then 23 nL of compounds dissolved in DMSO, positive controls or DMSO only was transferred to the assay plate using a Pintool station (Kalypsys, San Diego, CA), followed by addition of 1 uL of 17beta-estradiol in assay medium using a Flying Reagent Dispenser (Aurora Discovery, San Diego, CA). After the plates were incubated at 37 C and 5% CO2 for 21.5 h, 1 uL of CellTiter-Fluor reagent (Promega, Madison, WI) of measuring cytotoxicity was added using Flying Reagent Dispenser (FRD) to each well. The assay plates were incubated at 37 C and 5% CO2 for additional 30 min and the fluorescence intensity was quantified by a ViewLux plate reader (PerkinElmer, Shelton, CT). For measuring luciferase reporter gene activity, 4 uL of ONE-Glo reagent (Promega) was added to each plate using an FRD and luminescence was quantified by a ViewLux plate reader after 30 min incubation at room temperature.
% is set by controls: 0 for no effect and ±100 for the full control effect; potency is the fitted concentration of half-maximal effect.

SMILES | activity change, negative = inhibition | Potency
CC(C)CCOC(=O)CC(C)C | -5.06% (inactive) | –
Nc1[nH]c(=O)ncc1F | -3.62% [at 32.5 µM] (inactive) | –
OCCN1C[C@H](O)[C@@H](O)[C@H](O)[C@H]1CO | 5.05% (inactive) | –
O=[N+]([O-])c1ccc(CCO)cc1 | 6.69% (inactive) | –
NC(=O)Nc1nc2ccccc2[nH]1 | -3.64% (inactive) | –
C=C(C)[C@H]1CC=C(C)CC1 | -7.45% (inactive) | –
COC[C@H](c1ccc(C(F)(F)F)cc1)N1CCN(C2(C)CCN(C(=O)c3c(C)ncnc3C)CC2)C[C@H]1C | 2.2% (inactive) | –
CCC(C(=O)NC(N)=O)c1ccccc1 (stereo not given) | – | inactive
OCC(CO)(CO)COCC(CO)(CO)CO | 7.08% (inactive) | –
O=S(=O)(c1cccc2cnccc12)N1CCCNCC1 | – | 6.68 µM (active)
CN(C)CCOC(c1ccc(Cl)cc1)c1ccccn1 (stereo not given) | -12.3% (inactive) | –
Nc1ccc2cc(S(=O)(=O)O)ccc2c1 | -3.97% (inactive) | –
Cc1cc(C)cc(OCC2CNC(=O)O2)c1 (stereo not given) | 0.0242% (inactive) | –
CC(C)(O)C(=O)c1ccc(OCCO)cc1 | 5.11% (inactive) | –
CCCCCCC(CCCCCCCCCCC(=O)OCC(COC(C)=O)OC(C)=O)OC(C)=O (stereo not given) | 4.11% (inactive) | –
NS(=O)(=O)c1cc2c(cc1Cl)NC(CSCc1ccccc1)=NS2(=O)=O | 1.75% [at 32.5 µM] (inactive) | –
C/C=C1\C(=O)C[C@H]2[C@@H]3CCC4=CC(=O)CC[C@]4(C)[C@H]3CC[C@]12C | 0.737% (inactive) | –
CC(=O)CCc1ccc(O)cc1 | 1.85% (inactive) | –
Nc1cc(N)cc(C(=O)O)c1 | 6.74% (inactive) | –
C(=C(c1ccccc1)c1ccccc1)c1ccccc1 | -12.5% (inactive) | –

SMILES | activity change, negative = inhibition | Potency
NCCN1CCNC1=O | -3.82% (inactive) | –
CC12CCC(CC1=O)C2(C)C (stereo not given) | 12% (inactive) | –
C=C(C)C(=O)NCCC[N+](C)(C)C | 0.218% (inactive) | –
C1COCCO1 | -6.94% [at 95 µM] (inactive) | –
CCCCC1CCCCC(=O)O1 (stereo not given) | -2.08% (inactive) | –
Cc1nccn1CC1CCc2c(c3ccccc3n2C)C1=O (stereo not given) | – | inactive
CC1=CCC2C(C1)C2(C)C (stereo not given) | -0.514% (inactive) | –
COc1nc(C)nc(N)n1 | 1.49% (inactive) | –
C=C(C)C1CC=C(C)C(O)C1 (stereo not given) | -9.95% [at 95 µM] (inactive) | –
CNc1ncnc2nc[nH]c12 | -8.69% [at 95 µM] (inactive) | –
C=C(C)[C@@H]1CCC2=CC(=O)C[C@@H](C)[C@]2(C)C1 | -4.05% (inactive) | –
CCCCCOC(=O)Nc1nc(=O)n([C@@H]2O[C@H](C)[C@@H](O)[C@H]2O)cc1F | 7.48% (inactive) | –
CC(C)c1cccc(C(C)C)c1N | 0.913% (inactive) | –
CCCCCN(CCCCC)C(=O)C(CCC(=O)O)NC(=O)c1ccc(Cl)c(Cl)c1 (stereo not given) | -8.6% (inactive) | –
COC(=O)[C@H]1[C@H]2C[C@@H]3c4[nH]c5cc(OC)ccc5c4CCN3C[C@H]2C[C@@H](OC(=O)COc2ccc(OC)cc2)[C@@H]1OC | -9.16% (inactive) | –
CC(C)(C)N(CCO)CCO | 0.451% [at 95 µM] (inactive) | –
CCCCc1ccc2cccc(S(=O)(=O)O)c2c1 | 3.46% (inactive) | –
C=C(C)C(=O)OCCC(C)OC(=O)C(=C)C (stereo not given) | -2.19% (inactive) | –
CCCCCC[C@@H](CCC)C(=O)O | 9.03% (inactive) | –
CC1=CC(C)C(C=O)C(C)C1 (stereo not given) | 0.718% (inactive) | –

From PubChem BioAssay (Tox21)
